Results: the supplement of paper PMC10338343
± gives the standard deviation. Whole data set: some 8,200 sequences, median “pre-steady-state target cleavage rate” near 0.024, cut for the highest 2% near 1.3. This excerpt belongs to a sample that is enriched for the highest values.

Test system: MIWI (PIWIL1) piRISC loaded with L1MC piRNA (30 nt)
Assay: pre-steady-state target cleavage rate (min^-1); MIWI and MILI are mouse PIWI proteins and EfPiwi is from a freshwater sponge; tags in brackets are library labels; higher = faster piRNA-guided slicing of the target
Details: guide: L1MC piRNA 5'p-UAACUAAAUACUAUGCAAGCUGUAGGUCCU
How it was run: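 The pre-steady-state cleavage rate was obtained by Cleave-'n-Seq with a burst-and-steady-state fit. A transcribed, DNA-blocked target RNA library (0.1 nM) was mixed with 1 nM active affinity-purified piRISC carrying one synthetic guide, with or without 500 nM GTSF1 partner protein, in HEPES–potassium acetate buffer at 33 °C for 0–8 or 0–960 min. Uncleaved targets were sequenced and normalised to depth and to weakly complementary targets, with three trials pooled and k3 capped at 0.0001 min^-1.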

[1] = auxiliary factor: 500 nM mouse GTSF1
[2] = auxiliary factor: none (no GTSF1)

| Sequence | pre-steady-state target cleavage rate [1] | pre-steady-state target cleavage rate [2] |
| --- | --- | --- |
| UCCACCUACAGCUUGCAUAGUAUUAAGAAA | 0.351 ± 0.054 |  |
| UCGACCUACAGCUUGAAUAGUAUUUAGUUA | 1.48 ± 0.05 | 0.0397 ± 0.0067 |
| AGGACCUUGUGCUUGCAUAGUAUUUAGUUA | 0.869 ± 0.046 | 0.0654 ± 0.012 |
| UCCUGCUACACCUUGCAUAGUAUUUACAAA | 0.245 ± 0.056 |  |
| UCCACCUACAGCAAGCAUAGUAUUUAGUAA | 0.507 ± 0.042 |  |
| UCCUGGAUGUCGAACCAUAGAAUAUAGUUA |  | < 0.0001 |
| AGGACCUAGUGCUUGCAUAGUAUUUAGUAA | 0.457 ± 0.051 | 0.0314 ± 0.0063 |
| UCCUGGAUGUCCAUGCAUAGUAAUUAGUUA | 0.00537 ± 0.0047 |  |
| AGCACCUACAGCUUGCAUAGUAUUUAGUAA | 0.974 ± 0.12 | 0.197 ± 0.062 |
| UGGACCUACAGCUUGCUAGUAUUUAGUUA | 0.0515 ± 0.013 | 0.00386 ± 0.0022 |
| UCCUUCUACAGCUUGCAUAGUAUUUAGUUA | 1.02 ± 0.033 | 0.0527 ± 0.0083 |
| UCGACCUACAGCUUGCAUAGUAUUAGUUA | 0.346 ± 0.053 |  |
| UGGACGUACAGCUUGCAUAGUAUUUUCAAA | 0.213 ± 0.034 | 0.00471 ± 0.0022 |
| AGGACCUACAGCUUGCAUAGAUUUUAGAAA | 0.247 ± 0.071 |  |
| UCCUGGAUGUGCUUGCAUAGUAUUUAGGUUA | 0.191 ± 0.02 | 0.0232 ± 0.0058 |
| UCCUCCAACAGCAUGCAUAGUAUUUAGUUA | 1.11 ± 0.051 | 0.0217 ± 0.0039 |
| UCCUGGAUGAGCUUGCAUAGUAUUCUAGUUA | 0.28 ± 0.036 | 0.0103 ± 0.0031 |
| UCCUCUACAGCUUGCAUAGUAUUUAGUUA | 1.34 ± 0.047 | 0.0659 ± 0.011 |
| UGGACGUACAGCUUGCAUAGUAUUUUGUUA | 0.75 ± 0.055 | 0.052 ± 0.009 |
| UCCACCUACAGCAAGCAUAGUAUUUAGAAA | 0.243 ± 0.035 |  |
| UCCACCGACAGCUUGCAUAGUAUUUAGUUA | 1.04 ± 0.043 | 0.0616 ± 0.011 |
| AGGACCUACAGCUUGCAUAGUAUUUUGUUA | 0.949 ± 0.064 | 0.0718 ± 0.016 |

| Sequence | pre-steady-state target cleavage rate [1] | pre-steady-state target cleavage rate [2] |
| --- | --- | --- |
| UCCUGGAUGAGCAAGCAUAGUAUUUAGUAA | 0.0379 ± 0.01 |  |
| UCCAGCUACAGCUUGCAUAGUAUUUAGUUA | 0.682 ± 0.042 | 0.0438 ± 0.0056 |
| AGGACCUACAGCUUGCAUUGUAUUUAGUUA | 0.926 ± 0.04 | 0.0656 ± 0.015 |
| AGGAGCUAGAGCUUGCAUAGUAUUUAGUUA | 0.922 ± 0.049 | 0.0536 ± 0.0099 |
| UCGACCAAGAGCUUGCAUAGUAUUUAGUUA | 0.954 ± 0.04 | 0.0547 ± 0.011 |
| UCCACCUAUCAGCUUGCAUAGUAUUUAGUUA | 1.01 ± 0.037 | 0.0531 ± 0.011 |
| UCCACCUACAGCUUGCAUAGUAUUUAGGUUA | 0.409 ± 0.062 | 0.0153 ± 0.0045 |
| AGGACCUACAGCUUGCAUAGAAUUUAGUUA | 0.559 ± 0.044 | 0.0408 ± 0.011 |
| UCCUGCAACAGCUUGCUUAGUAUUUAGUUA | 1.4 ± 0.097 | 0.0478 ± 0.013 |
| UCCUCCUACAGCUUGCAUAGUUUUUACAAA | 0.185 ± 0.029 |  |
| UCCUGCAACAGCUUGCAUAGUAUUUAGUAA | 1.22 ± 0.083 | 0.0736 ± 0.021 |
| UCCUGCUACAGCUUGCAUAGUAUAAUGUAA | 0.188 ± 0.038 |  |
| UCGACCAACAGCUUGCAUAGUAUUUAGUAA | 1.2 ± 0.065 | 0.0413 ± 0.0084 |
| UGGACGUACAGCUUGGAUAGUAUUUAGUUA | 1.4 ± 0.054 | 0.0597 ± 0.01 |
| UCCACCUACACCUUGCAUAGAAUUUAGUUA | 0.337 ± 0.066 | 0.0107 ± 0.003 |
| UCGACGAUCAGCUUGCAUAGUAUUUAGAAA | 0.494 ± 0.05 | 0.0104 ± 0.0033 |
| UCCUCCUACAGCUUGCUAGUAUUUAGUUA | 0.0615 ± 0.017 |  |
| UCGACCUACCGCUUGCAUAGUAUUUAGUUA | 1.64 ± 0.069 | 0.0745 ± 0.015 |
| UCGACCGACAGCUUGCAUAGUAUUUAGUUA | 1.41 ± 0.05 | 0.0741 ± 0.012 |
| UCCUGGAACAGCUUGCAUAUAUUUAGUUA | 0.0784 ± 0.011 | 0.0034 ± 0.0028 |
| AGGACCUACAGCUUGCAAAGUAUUUAGUUA | 1.26 ± 0.053 | 0.0478 ± 0.0089 |
| UCCUGCACAGCUUGCAUAGUAUUUAGUUA | 1.34 ± 0.073 | 0.0804 ± 0.018 |

| Sequence | pre-steady-state target cleavage rate [1] | pre-steady-state target cleavage rate [2] |
| --- | --- | --- |
| UCGACCUACAGCUAGCAUAGUAUUUAGUUA | 1.28 ± 0.053 | 0.0292 ± 0.0072 |
| UCCUCCUUCAGCUUGCAUAGUAUUUAGUAA | 0.717 ± 0.04 | 0.0202 ± 0.0041 |
| UCCUGGAUGUCCUUGAAUAGUAUUUAGUUA | 0.0223 ± 0.0065 | 0.00268 ± 0.0026 |
| UCCUGGAAGAGCUUGCAUAGUAUUUACAAA | 0.0945 ± 0.02 |  |
| UCCACCAAGAGCUUGCAUAGUAUUUAGUUA | 0.884 ± 0.095 | 0.0363 ± 0.0078 |
| UCCUGGUACACCUUGCAUAGUAAUUAGUUA | 0.546 ± 0.1 | 0.00728 ± 0.0025 |
| AGGGACCUACAGCUUGCAUAGUAUUUAGUUA | 1.31 ± 0.086 | 0.102 ± 0.021 |
| UCCUGGAUGAGCUUGCAUAGUAUUUAUUUA | 0.267 ± 0.055 | 0.025 ± 0.0077 |
| UGGACCAACAGCUUGCAUAGUAUUUAGUAA | 1.17 ± 0.06 | 0.0641 ± 0.015 |
| UCCUGCUACAGCUUGCAUAGUUAUUUAGUUA | 0.073 ± 0.013 | 0.00386 ± 0.0025 |
| UCGACCUACAGCUUGGUUAGUAUUUUCAAA | 0.0241 ± 0.0089 |  |
| UGGACCUACAGCUCUGCAUAGUAUUUAGUUA | 1.56 ± 0.11 | 0.0566 ± 0.014 |
| UCCUGGAUGAGGUUGCAUAGUAUUUAGUUA | 0.274 ± 0.022 | 0.00581 ± 0.0018 |
| UCCUGGAACAGCUUGCGUAGUAUUUAGUUA | 1.43 ± 0.087 | 0.0397 ± 0.0099 |
| UCCUCCUGCAGCUUGCAUAGUAUUUAGUUA | 1.1 ± 0.053 | 0.0513 ± 0.0088 |
| AGGACCUACACCUUGCUUAGUAUUUAGUUA | 1.17 ± 0.057 | 0.046 ± 0.0082 |
| AGGACCUACAGCAUGCAUAGUAUUUACAAA | 0.526 ± 0.066 | 0.00349 ± 0.0032 |
| UCGACCUACAGCUUGCAUAGUUAAUAGUUA | 0.122 ± 0.019 | 0.00697 ± 0.0029 |
| UGGACCUACAGCUUGCAUAGUAUUUAGUA | 0.885 ± 0.062 | 0.0273 ± 0.0069 |
| UCGACCUACAGCUUGCAUAGUAAUAAGUUA | 0.444 ± 0.047 |  |
